# Measurements from PubChem BioAssay.
# The source made the active and inactive calls.
# Legend:
# Albumin (Bos taurus) = Albumin (Bos taurus) (UniProt P02769); assay: compounds binding labelled BSA control protein – biochemical, small-molecule microarray, Alexa647 label, 635/667 nm fluorescence, artefact control for SMM control protein annotation, profiling panel (AID 1118); settings: BSA-A647 binding, fluorescence 635 nm, higher = more signal;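 further: score merges 667 nm emission intensity and signal-to-noise per printed compound spot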
# Chain of Albumin (Bos taurus) (P02769 whole entry, looked up): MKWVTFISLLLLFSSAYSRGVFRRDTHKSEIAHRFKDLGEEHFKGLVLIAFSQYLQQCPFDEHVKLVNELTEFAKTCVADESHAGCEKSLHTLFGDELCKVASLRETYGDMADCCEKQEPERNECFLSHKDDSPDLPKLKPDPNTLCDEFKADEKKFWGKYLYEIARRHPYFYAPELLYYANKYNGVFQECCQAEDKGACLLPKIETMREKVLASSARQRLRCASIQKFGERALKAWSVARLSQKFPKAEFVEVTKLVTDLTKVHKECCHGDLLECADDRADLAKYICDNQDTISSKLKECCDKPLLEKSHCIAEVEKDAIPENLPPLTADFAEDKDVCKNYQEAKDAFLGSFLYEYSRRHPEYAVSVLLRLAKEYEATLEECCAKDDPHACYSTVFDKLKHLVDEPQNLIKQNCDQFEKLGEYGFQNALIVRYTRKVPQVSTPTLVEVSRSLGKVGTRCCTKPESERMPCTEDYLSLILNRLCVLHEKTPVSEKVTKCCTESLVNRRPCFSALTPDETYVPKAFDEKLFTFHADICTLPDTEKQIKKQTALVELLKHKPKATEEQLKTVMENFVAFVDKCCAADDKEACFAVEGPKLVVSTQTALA
# [1] = probe aXIP binding to arrayed compounds – biochemical, NeuroSMM set, 635/667 nm fluorescence, primary screen (AID 1119); settings: small-molecule microarray, higher = more signal, called active from +8 up or from −8 down;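 further: probe is the protein aXip251-270 applied at 1 µg/mL to compound-printed slides; binding of probe to printed compounds measured as 667 nm fluorescence plus signal to noise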
# [2] = probe aNOTCH3 binding on compound microarray – biochemical, small-molecule microarray, 635/667 nm fluorescence, primary screen (AID 1120); settings: higher = more signal;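 further: probe is a biotin-tagged antibody raised against NOTCH3 rather than NOTCH3 protein; score merges spot fluorescence near 667 nm with spot signal to noise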
# [3] = probe aNOTCH2 binding on compound microarray – biochemical, small-molecule microarray, 635/667 nm fluorescence, primary screen (AID 1121); settings: higher = more signal;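 further: score merges feature fluorescence read at 667 nm with its signal to noise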
# [4] = biological target: Carbonic anhydrase 2 (Homo sapiens) (UniProt P00918); assay: compounds binding carbonic anhydrase 2 – biochemical, small-molecule microarray, Alexa647-labelled CAII, profiling panel (AID 1122); settings: CAII-A647 binding fluorescence, higher = more signal
# [5] = COS7 lysate on small-molecule microarray, probe aHis, 635 nm (AID 1123); settings: COS7 cell lysate, fluorescence, higher = more signal;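 further: z-score combines 667nm fluorescence intensity with signal-to-noise per printed compound spot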
# [6] = probe aLAP1 signal on lysate-treated microarray – cell lysate, small-molecule microarray, COS7 lysate, primary screen (AID 1124); settings: probe aLAP1, fluorescence, higher = more signal;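 further: lysate comes from COS7 cells expressing LAP1 and is applied at 0.3 µg/mL; score merges spot fluorescence near 667 nm with signal-to-noise over triplicate slides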
# Sam68 (KHDRBS1) = assay: compounds binding KHDRBS1 protein – biochemical, small-molecule microarray, 635 nm fluorescence, primary screen (AID 1125); settings: higher = more signal;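 further: score merges 667 nm channel intensity with signal to noise over triplicate slides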
# [7] = tested on: Chordin-like protein 2 (CHRDL2); assay: compounds binding chordin-like 2 – biochemical, small-molecule microarray, 635 nm fluorescence, primary screen (AID 1126); settings: fluorescence 635 nm, higher = more signal;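 further: printed compound slides probed with Chrdl2 protein at 4 µg/mL for 1 h at 4 C; score merges 667 nm emission intensity with signal to noise over three replicate slides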
# [8] = biological target: Concanavalin-A (Canavalia ensiformis) (UniProt P02866); assay: compounds binding concanavalin A lectin – biochemical, small-molecule microarray, Alexa647 label, 635 nm, artefact control for SMM control protein annotation, primary screen (AID 1127); settings: ConA-A647 binding fluorescence, higher = more signal;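 further: z combines 667 nm emission intensity with signal-to-noise across three replicate slides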
# Chain of Concanavalin-A (Canavalia ensiformis) (P02866 whole entry, looked up): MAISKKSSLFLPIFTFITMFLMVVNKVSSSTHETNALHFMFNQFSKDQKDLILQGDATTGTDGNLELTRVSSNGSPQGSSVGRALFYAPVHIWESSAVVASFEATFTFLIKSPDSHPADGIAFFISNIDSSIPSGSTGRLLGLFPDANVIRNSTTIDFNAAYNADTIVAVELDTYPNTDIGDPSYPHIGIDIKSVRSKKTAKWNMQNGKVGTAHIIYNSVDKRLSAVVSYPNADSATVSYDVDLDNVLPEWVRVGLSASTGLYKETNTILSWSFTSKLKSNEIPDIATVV
# [9] = compounds binding Alexa647 anti-His antibody – biochemical, small-molecule microarray, 635 nm fluorescence, artefact control for SMM control protein annotation, primary screen (AID 1128); settings: higher = more signal;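 further: score merges feature fluorescence with signal-to-noise for each printed compound spot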
# [10] = tested on: Human papillomavirus type 1a E7 protein (residues 1-88); assay: HPV1a E7 small-molecule binders, primary screen, biochemical, small-molecule microarray, residues 1-88, 635 nm (AID 1129); settings: small-molecule microarray binding, fluorescence 635 nm; higher = more signal
# [11] = biological target: Focal adhesion kinase 1 (Homo sapiens) (UniProt Q05397); assay: PTK2 protein binding on printed compound slides – biochemical, small-molecule microarray, 635/667 nm fluorescence, BSA, DTT, primary screen (AID 1130); settings: 635 nm fluorescence, higher = more signal;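 further: composite of spot emission at 667 nm and signal to noise over triplicate slides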
# Chain of Focal adhesion kinase 1 (Homo sapiens) (Q05397 whole entry, looked up): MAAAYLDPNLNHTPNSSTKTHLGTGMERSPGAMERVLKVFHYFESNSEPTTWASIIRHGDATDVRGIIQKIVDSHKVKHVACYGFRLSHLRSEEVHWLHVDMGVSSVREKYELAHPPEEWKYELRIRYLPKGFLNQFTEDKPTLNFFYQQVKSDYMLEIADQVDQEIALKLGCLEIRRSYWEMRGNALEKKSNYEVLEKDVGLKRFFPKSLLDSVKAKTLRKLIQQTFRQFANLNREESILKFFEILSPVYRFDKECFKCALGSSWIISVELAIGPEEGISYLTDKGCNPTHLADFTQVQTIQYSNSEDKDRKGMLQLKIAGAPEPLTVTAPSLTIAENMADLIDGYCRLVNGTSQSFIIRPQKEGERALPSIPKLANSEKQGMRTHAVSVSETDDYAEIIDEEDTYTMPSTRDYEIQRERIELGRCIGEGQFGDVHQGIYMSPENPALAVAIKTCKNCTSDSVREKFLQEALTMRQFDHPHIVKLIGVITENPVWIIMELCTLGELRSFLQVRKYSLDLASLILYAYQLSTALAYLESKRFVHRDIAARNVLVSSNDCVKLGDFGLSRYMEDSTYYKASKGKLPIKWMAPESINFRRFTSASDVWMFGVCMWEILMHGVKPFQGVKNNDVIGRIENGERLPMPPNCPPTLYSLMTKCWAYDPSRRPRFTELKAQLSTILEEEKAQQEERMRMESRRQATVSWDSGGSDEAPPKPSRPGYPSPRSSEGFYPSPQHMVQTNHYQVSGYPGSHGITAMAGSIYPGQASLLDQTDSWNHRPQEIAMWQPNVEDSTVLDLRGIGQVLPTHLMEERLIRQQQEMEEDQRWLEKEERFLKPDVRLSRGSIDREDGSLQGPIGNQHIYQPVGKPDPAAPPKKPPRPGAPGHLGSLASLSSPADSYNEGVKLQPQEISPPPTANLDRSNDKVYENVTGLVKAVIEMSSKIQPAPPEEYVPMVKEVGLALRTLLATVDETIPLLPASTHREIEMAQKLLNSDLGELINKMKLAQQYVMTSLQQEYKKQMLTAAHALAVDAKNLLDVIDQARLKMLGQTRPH
# [12] = tested on: Fibrinogen (Alexa647-labelled); assay: Alexa647-fibrinogen binding to printed small molecules – biochemical, small-molecule microarray, 635/667 nm fluorescence, artefact control for SMM control-protein annotation, profiling panel (AID 1131); settings: fibrinogen-A647 binding fluorescence, higher = more signal;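 further: z-score merges 667 nm fluorescence with per-spot signal-to-noise over triplicate slides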
# [13] = biological target: Follistatin (Homo sapiens) (UniProt P19883); assay: FST protein binding to printed compounds – biochemical, small-molecule microarray, 635/667 nm fluorescence, primary screen (AID 1132); settings: 635 nm fluorescence, higher = more signal
# Chain of Follistatin (Homo sapiens) (P19883 whole entry, looked up): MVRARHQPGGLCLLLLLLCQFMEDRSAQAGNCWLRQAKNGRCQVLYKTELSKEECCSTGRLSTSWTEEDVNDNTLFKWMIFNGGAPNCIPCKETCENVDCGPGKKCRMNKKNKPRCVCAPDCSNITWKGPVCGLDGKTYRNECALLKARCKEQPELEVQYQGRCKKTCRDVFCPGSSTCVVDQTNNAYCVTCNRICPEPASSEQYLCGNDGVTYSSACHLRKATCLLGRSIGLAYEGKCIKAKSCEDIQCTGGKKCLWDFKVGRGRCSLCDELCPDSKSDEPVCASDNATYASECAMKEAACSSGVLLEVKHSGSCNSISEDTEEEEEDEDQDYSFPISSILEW
# [14] = biological target: Fibroblast growth factor 2 (Homo sapiens) (UniProt P09038); assay: basic fibroblast growth factor binding to printed compounds – biochemical, small-molecule microarray, 635/667 nm fluorescence, primary screen (AID 1133); settings: FGF2, fluorescence 635/667, higher = more signal
# Chain of Fibroblast growth factor 2 (Homo sapiens) (P09038 whole entry, looked up): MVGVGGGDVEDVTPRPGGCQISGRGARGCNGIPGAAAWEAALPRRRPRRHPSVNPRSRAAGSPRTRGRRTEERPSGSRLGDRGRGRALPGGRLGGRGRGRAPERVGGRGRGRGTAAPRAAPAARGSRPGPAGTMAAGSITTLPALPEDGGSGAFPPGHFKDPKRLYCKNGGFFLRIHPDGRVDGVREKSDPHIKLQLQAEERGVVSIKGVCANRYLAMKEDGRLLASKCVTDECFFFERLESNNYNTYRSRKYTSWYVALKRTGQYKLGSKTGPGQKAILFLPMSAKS
# [15] = JC-1 mitochondrial potential readout, lung cancer cells – cell-based, A549, JC-1 fluorescence, basal, 24 h, 100 nL, profiling panel (AID 1138); settings: higher = more signal;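 further: A549 lung adenocarcinoma cells under basal conditions with no added stimulus; test concentration not given here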
# Lefty1 = Lefty1 protein binding to printed compounds – biochemical, small-molecule microarray, 635/667 nm fluorescence, primary screen (AID 1139); settings: fluorescence 635/667, higher = more signal
# [16] = tested on: wheat germ agglutinin (Triticum aestivum), Alexa647-labelled; assay: Alexa647-WGA lectin binding to printed small molecules – biochemical, small-molecule microarray, 635/667 nm fluorescence, artefact control for SMM control-protein annotation, profiling panel (AID 1140); settings: WGA-A647 binding, 635 nm fluorescence, higher = more signal;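 further: score merges 667 nm feature emission with signal to noise over triplicate slides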
# [17] = biological target: Luciferin 4-monooxygenase (Photinus pyralis) (UniProt P08659); assay: inhibition of purified Photinus pyralis luciferase – biochemical, luminescence, purified enzyme, 2006 set, primary screen (AID 1141); settings: purified firefly luciferase, SteadyGlo luminescence, 30 min; higher = more signal, called active from +8 up or from −8 down;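 further: cell-free assay with purified firefly luciferase at 100 ng per well in PBS; test concentration not given here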
# Chain of Luciferin 4-monooxygenase (Photinus pyralis) (P08659 whole entry, looked up): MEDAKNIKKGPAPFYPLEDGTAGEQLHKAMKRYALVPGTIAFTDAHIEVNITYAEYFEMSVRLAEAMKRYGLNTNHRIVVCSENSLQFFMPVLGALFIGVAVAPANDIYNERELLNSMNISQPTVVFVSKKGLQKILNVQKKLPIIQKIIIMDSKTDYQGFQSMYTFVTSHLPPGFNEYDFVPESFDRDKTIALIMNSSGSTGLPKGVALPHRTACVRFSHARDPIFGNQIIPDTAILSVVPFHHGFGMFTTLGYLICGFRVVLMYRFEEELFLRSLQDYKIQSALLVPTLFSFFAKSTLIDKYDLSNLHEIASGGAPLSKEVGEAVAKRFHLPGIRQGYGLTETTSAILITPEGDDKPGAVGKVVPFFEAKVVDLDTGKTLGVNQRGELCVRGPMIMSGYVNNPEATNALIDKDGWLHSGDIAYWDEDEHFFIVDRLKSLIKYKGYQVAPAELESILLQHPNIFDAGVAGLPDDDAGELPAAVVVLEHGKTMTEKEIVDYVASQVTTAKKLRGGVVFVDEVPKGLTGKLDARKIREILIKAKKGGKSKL
Structure (SMILES),composite z-score (Albumin (Bos taurus)),composite Z-score [1],composite z-score [2],composite z-score [3],composite z-score [4],composite z-score [5],composite z-score [6],composite z-score (Sam68 (KHDRBS1)),composite z-score [7],composite z-score [8],composite z-score [9],composite z-score [10],composite z-score [11],composite z-score [12],composite z-score [13],composite z-score [14],z-score [15],composite z-score (Lefty1),composite z-score [16],z-score [17]
O=c1n(-c2ccccc2)c(=O)n2n1CC(COc1ccccc1)=C([C@H](O)CCc1ccccc1)[C@@H]2CO,-0.341,0.11 (inactive),-0.187,-0.0895,-0.241,0.277,-0.408,-0.0362,0.315,-0.352,0.308,0.0864,-0.18,0.783,0.415,1.14,0.77,0.635,0.576,-1.35 (inactive)
COCCOC(=O)N1C(=O)[C@@]2(c3cc(C#CCCO)ccc31)[C@H](C(=O)Nc1nc3ccccc3s1)[C@H]1C(=O)O[C@H](c3ccccc3)[C@H](c3ccccc3)N1[C@@H]2c1ccccc1OCCO,0.623,0.0088 (inactive),0.436,0.297,0.542,1.22,0.627,1.29,0.524,1.14,1.87,1.2,0.764,0.866,1.12,0.69,-2.25,0.573,0.902,-0.551 (inactive)
CCCCCCCCCCC(O)C1C=CC2C(=O)N(C)C(=O)C2N1NC(=O)OC(C)(C)C (stereo not given),0.682,0.245 (inactive),-0.0077,-0.124,0.344,1.24,-0.45,0.717,-0.409,1.12,0.179,0.995,0.723,0.907,-0.406,-0.531,-1.2,-0.19,0.474,-1.33 (inactive)
COc1ccc(NC(=O)O[C@H]2[C@H](OC(=O)Nc3ccccc3)[C@H](OC(=O)Nc3ccccc3)[C@@H](OC)O[C@@H]2CO)cc1,0.693,1.58 (inactive),0.861,0.28,0.703,2.87,0.197,1.31,0.181,0.946,1.65,1.19,0.709,0.284,1.35,1.45,0.732,0.735,0.98,-0.128 (inactive)
CC(=O)NCCCC[C@@H]1NC(=O)[C@H]2C[C@@H](C(=O)NCCCC[N+](C)(C)C)[C@@H](c3cccc(OCCO)c3)N2C1=O,-1.1,2.16 (inactive),0.204,-0.0974,0.704,1.75,1.16,0.719,1.49,1.1,1.57,-0.416,0.191,0.231,1.47,1.85,0.584,1.71,0.552,-1.42 (inactive)
COc1ccccc1CN1C(=O)c2ccccc2[C@@]2(Cc3ccccc3N(CC(F)(F)F)C2=O)[C@@H]1c1ccc(CO)cc1,-0.826,-0.137 (inactive),-0.251,0.156,0.757,0.384,2.4,0.707,1.03,0.331,-0.0478,0.232,0.205,0.049,0.666,0.731,-0.0896,0.292,-0.0716,0.962 (inactive)
C=CC[C@@]1(C(=O)N2CCOCC2)N=C(c2ccc(OCCCO)cc2)O[C@@H]1c1ccccc1CN=[N+]=[N-],0.774,0.28 (inactive),0.405,0.083,0.527,2.89,1.41,1.33,-0.186,1.16,3.06,1.23,0.201,0.905,1.35,1.45,1.97,0.349,0.786,0.0079 (inactive)
N#Cc1ccc(NN2C(C(O)c3ccc(F)cc3)C=CC3C(=O)N(c4ccccc4)C(=O)C32)cc1 (stereo not given),0.824,0.383 (inactive),-0.16,-0.138,0.318,2.59,0.905,-0.306,-1.55,0.536,1.57,0.57,0.171,0.797,0.0089,0.866,0.324,-0.577,0.94,0.646 (inactive)
Cc1ccc(S[C@]2(C(=O)O)CC(=O)N(Cc3ccccc3Cl)[C@@H]2c2ccc(CO)cc2I)cc1,0.0877,-0.648 (inactive),-0.515,-0.269,0.31,0.546,-0.635,0.409,-0.0996,-0.1,0.12,0.193,0.287,-0.147,0.257,0.261,-0.134,-1.23,0.435,0.341 (inactive)
CCOc1cc(C(O)C2C=CC3C(=O)N(C)C(=O)C3N2Nc2ccccc2)ccc1O (stereo not given),1.04,0.765 (inactive),0.194,0.0931,0.827,1.28,-0.438,1.22,0.0675,0.947,1.08,0.881,0.327,0.651,0.0506,-0.153,-0.203,-0.0696,0.974,-1.2 (inactive)
C=C(C)c1cc2c(c(CCCCCC)n1)[Si](C(C)C)(C(C)C)OC2,-0.923,-0.335 (inactive),-0.296,-0.146,-0.484,-0.369,-0.603,-0.631,-1.41,-0.277,0.18,-1.15,-0.534,-1.93,-0.522,-1.45,-1.17,-0.174,-1.19,0.903 (inactive)
